High-throughput results (PubChem BioAssay)
Rows were chosen to be rich in hits. Some 0.37% of all compounds tested hit in one or more screens of this group.
Vif-A3F inh = Vif-A3F binding inhibition; actives 0.2% (n = 390,000); Potency, µM (series often up to 46.1 µM), for the others: at the top dose activity, negative = active; HeLa A3F-eYFP + Vif (tagged APOBEC3F with the HIV-1 protein that degrades it), YFP fluorescence increase; AID 602313; further: potency means the concentration at half of the fitted maximal effect; % of control where 0% means no effect; nearly all actives have a fitted effect of over 65% in size
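HeLa cells stably expressing Vif plus C-terminally eYFP-tagged A3F were seeded, incubated overnight at 37 deg C, dosed with compound, incubated overnight again at 37 deg C. Yellow fluorescence (Ex 488/Em 500-530) reported blocked Vif-mediated A3F-eYFP degradation.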
PTAP TSG101 blk = blocks PTAP/TSG101 interaction to inhibit HIV-1 budding. Q99816. Fluorescence polarization, FITC-PTAP peptide / Tsg101 binding. Potency, µM (titrated, usually from 115 µM), for inactives: at the highest dose activity change, negative = inhibition, hits mostly inhibitors. 340,000 tested, under 10 active. AID 493005; active means well fitted inhibition curve with a large enough effect in the main read-out, with a control signal flat, not every such curve was filed as active; inconclusive means small, poorly fitted or top-dose-only effect, or effect the other way, or a change in a side signal; inactive means no such curve, though single readings can be large or run the other way; further: potency means the concentration at half of the fitted maximal effect; % of control where 0% means no effect
Target sequence (Q99816 whole entry, looked up): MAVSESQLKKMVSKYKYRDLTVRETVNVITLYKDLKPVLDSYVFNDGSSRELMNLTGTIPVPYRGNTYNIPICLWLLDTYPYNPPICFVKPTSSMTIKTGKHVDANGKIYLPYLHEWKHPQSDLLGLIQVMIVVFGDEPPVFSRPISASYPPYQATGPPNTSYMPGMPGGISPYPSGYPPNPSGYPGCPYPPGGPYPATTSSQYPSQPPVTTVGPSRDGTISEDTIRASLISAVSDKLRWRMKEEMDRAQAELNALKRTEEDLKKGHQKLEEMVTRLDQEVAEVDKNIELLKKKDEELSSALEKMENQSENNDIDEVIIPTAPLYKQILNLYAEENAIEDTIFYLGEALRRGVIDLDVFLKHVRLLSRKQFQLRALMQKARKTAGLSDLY
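FP read-out: FITC-PTAP peptide, 50 nM final, binding Tsg101 binding domain, 10 uM final; 20 min, r.t.; 10 mM HEPES pH 7.5, 0.15 M NaCl, 0.01% Tween 20, 3 mM EDTA, 0.1 mM TCEP.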
Vif-APOBEC3G blk = blocks the Vif interaction with human APOBEC3G; HeLa A3G-eYFP + Vif (tagged APOBEC3G with the HIV-1 protein that degrades it), YFP fluorescence, overnight; Potency, µM (series often up to 46.1 µM), inactives show at the top dose activity, negative = active, usual class: inhibitors; actives 0.076% (n = 410,000); AID 602310; further: potency means the concentration at half of the fitted maximal effect; on the % scale 0 is the no-effect control and ±100 the full control effect; nearly all actives have a fitted effect of over 60% in size
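HeLa cells stably expressing Vif and C-terminally eYFP-tagged A3G, seeded overnight at 37 deg C, then exposed to compound by pintool overnight at 37 deg C. Rise in yellow fluorescence (Ex 488/Em 500-530, Acumen) marks blocked Vif-driven A3G degradation.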
MBNL1-CUG inh = blocks human MBNL1 binding to CUG repeat RNA | TR-FRET MBNL1-His/biotin-(CUG)12 binding, 665/545 ratio | Potency, µM (highest dose often 57.5 µM), without a hit: top-dose activity change, negative = inhibition, hits mostly inhibitors | actives 0.036% (n = 280,000) | AID 2675; active means well fitted inhibition curve with a large enough effect in the signal ratio, with a control signal flat, not every such curve was filed as active; inconclusive means small, poorly fitted or top-dose-only effect, or effect the other way, or a change in a side signal; inactive means no such curve, though single readings can be large or run the other way; the % refers to the signal ratio; further: potency means the concentration at half of the fitted maximal effect; on the % scale 0 is the no-effect control and ±100 the full control effect
Target sequence (Q9NR56 whole entry, looked up): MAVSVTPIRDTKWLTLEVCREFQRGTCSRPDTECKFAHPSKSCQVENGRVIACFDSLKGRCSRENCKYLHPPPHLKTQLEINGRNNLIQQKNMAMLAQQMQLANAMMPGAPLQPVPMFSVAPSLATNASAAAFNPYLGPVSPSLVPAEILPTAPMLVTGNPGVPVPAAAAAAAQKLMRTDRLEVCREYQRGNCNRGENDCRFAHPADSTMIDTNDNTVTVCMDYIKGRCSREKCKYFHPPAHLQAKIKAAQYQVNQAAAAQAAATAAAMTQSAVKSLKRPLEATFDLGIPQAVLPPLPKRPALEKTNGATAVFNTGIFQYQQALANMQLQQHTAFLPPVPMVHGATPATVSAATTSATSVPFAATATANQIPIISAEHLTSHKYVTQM
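Compounds (final 92 nM to 58 uM) are added to His-tagged MBNL1 and biotin-(CUG)12, then terbium anti-His antibody and streptavidin-XL665 (5 nM final). After 60 min at room temperature, the 665/545 nm ratio is read.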
CBFb-RUNX1 inh = CBF-beta/RUNX1 interaction disruption; AID 1477; Potency, µM (highest dose often 59.8 µM), for the others: at the highest dose activity, negative = inhibition, hits mostly inhibitors; AlphaScreen CBFb-His/RUNX1-biotin binding, biochemical; Q01196+Q13951; 230,000 tested, under 10 active; further: % of control where 0% means no effect
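Inhibition was taken as any reduction in AlphaScreen signal from the CBF-beta–RUNX1 pair (His and biotin tags, 30 nM each), measured after compound (15 min) and bead (90 min) incubations at room temperature.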
Epigenetic derep = regulators of epigenetic silencing causing reporter derepression in mouse cells; murine LDR cells, GFP reporter derepression, 30 h; Potency, µM (doses to about 53.9 µM), without a hit: top-dose GFP activation, hits mostly activators; actives 0.2% (n = 280,000); AID 1865; further: potency means the concentration at half of the fitted maximal effect; % of control where 0% means no effect; nearly all actives have a fitted effect of over 60% in size
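In this reporter-derepression format, murine cells bearing a silenced integrated CMV-GFP locus incubate with test compound (30 h, 37 C), then are washed and imaged; fluorescent objects of 20–120 um count as induced cells.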
MBNL1 TRFRET = blocks human MBNL1 binding to CUG repeat RNA, TR-FRET validation | TR-FRET MBNL1-His / biotin-(CUG)12 binding, 60 min | actives 50% (n = 140) | shares compounds with MBNL1-CUG inh | Potency, µM (series often up to 57.6 µM), inactives show at the top dose activity change, negative = inhibition, most hits filed as inhibitors
MBNL1 AlphaScrn = blocks MBNL1 binding to (CUG)12 RNA in AlphaScreen; Potency, µM (highest dose often 57.7 µM), without a hit: at the top dose activity, negative = inhibition, hits mostly inhibitors; actives 30% (n = 140); shares compounds with MBNL1-CUG inh; AlphaScreen MBNL1-His / biotin-(CUG)12 binding
MBNL1 HTRF CS = hit in HTRF counterscreen for MBNL1-poly(CUG) binding inhibitors; shares compounds with MBNL1-CUG inh; His-Menin/biotin-MLL peptide TR-FRET counterscreen; Potency, µM (series often up to 57.6 µM), without a hit: at the highest dose activity, negative = inhibition, usual class: inhibitors; actives 20% (n = 120); AID 651843
* hit, by the source's call; [ ] = another dose, or the depositor's remark. Unless noted, the call rests on the fitted dose curve; in most records, active means well fitted curve in the direction sought with a large enough effect; inconclusive means small, poorly fitted or top-dose-only effect, or another doubt; inactive means no such curve, though single readings can be large; an effect the other way counts as inactive or inconclusive.

Results for N#Cc1c(N)nc(SCC(=O)NCCc2ccccc2)c(C#N)c1-c1cccs1 ?
Vif-A3F inh: 8%; PTAP TSG101 blk: 7%; Vif-APOBEC3G blk: 2%; MBNL1-CUG inh: 134%; CBFb-RUNX1 inh: inconclusive; Epigenetic derep: 2%; MBNL1 TRFRET: inconclusive; MBNL1 AlphaScrn: -3%; MBNL1 HTRF CS: 0%

Results for COc1cc2c(C#N)c(N3CCCC3)nc(N)c2c(N)n1 ?
Vif-A3F inh: 0%; PTAP TSG101 blk: 2%; Vif-APOBEC3G blk: 1%; MBNL1-CUG inh: inconclusive; CBFb-RUNX1 inh: 11%; Epigenetic derep: -2%

Results for CCOC(=O)CCCCC(=O)c1[nH]c(=O)[nH]c1CN1CCOCC1 ?
Vif-A3F inh: 0%; PTAP TSG101 blk: -6%; Vif-APOBEC3G blk: 1%; MBNL1-CUG inh: 2.2µM*; CBFb-RUNX1 inh: -14%; Epigenetic derep: 0%; MBNL1 TRFRET: 4.1µM*; MBNL1 AlphaScrn: 0.92µM*; MBNL1 HTRF CS: 16µM*

Results for COc1ccc(-c2nc(SCC(=O)Nc3cc(C)on3)n[nH]2)cc1 ?
Vif-A3F inh: 7%; PTAP TSG101 blk: 0%; Vif-APOBEC3G blk: -6%; MBNL1-CUG inh: 40µM*; CBFb-RUNX1 inh: 3%; Epigenetic derep: 0%; MBNL1 TRFRET: 16µM*; MBNL1 AlphaScrn: -9%; MBNL1 HTRF CS: inconclusive

How did COC(=O)c1cccc(NC(=O)c2ccc[n+]([O-])c2)c1 do in these assays?
Vif-A3F inh: -30%; PTAP TSG101 blk: 0%; Vif-APOBEC3G blk: -10%; MBNL1-CUG inh: 40µM*; MBNL1 TRFRET: -24%; MBNL1 AlphaScrn: inconclusive; MBNL1 HTRF CS: 0%

Results for O=C(CC(C(=O)O)n1ccnc1)c1ccc(Cl)cc1 (stereo not given) ?
Vif-APOBEC3G blk: -5%

How did COc1ccc(CCNC(=O)C2CC(=O)N(c3ccc(F)cc3)C2)cc1OC (stereo not given) do in these assays?
Vif-A3F inh: -10%; PTAP TSG101 blk: -13%; Vif-APOBEC3G blk: 1%; MBNL1-CUG inh: 0.79µM*; CBFb-RUNX1 inh: 0%; Epigenetic derep: 0%; MBNL1 TRFRET: -9%; MBNL1 AlphaScrn: -8%; MBNL1 HTRF CS: 0%

How did CNc1c(Br)cc(C=O)cc1Br do in these assays?
Vif-APOBEC3G blk: -3%

What do the screens show for `O=C1C(Cl)=C(Nc2ccccc2O)C(=O)N1c1ccccc1`?
Vif-A3F inh: 1%; PTAP TSG101 blk: 0%; Vif-APOBEC3G blk: -10%; MBNL1-CUG inh: inconclusive; CBFb-RUNX1 inh: 0%; Epigenetic derep: 4%

What do the screens show for `CCOC(=O)CCCCC(=O)c1[nH]c(=O)[nH]c1CSc1nc(C)cc(C)n1`?
Vif-A3F inh: 0%; PTAP TSG101 blk: -5%; Vif-APOBEC3G blk: 2%; MBNL1-CUG inh: 32µM*; CBFb-RUNX1 inh: -13%; Epigenetic derep: -6%; MBNL1 TRFRET: 26µM*; MBNL1 AlphaScrn: 4.1µM*; MBNL1 HTRF CS: -22%

How did COc1ccc(N2CCN(Cc3nc4scc(-c5ccccc5)c4c(=O)[nH]3)CC2)cc1 do in these assays?
Vif-A3F inh: -22%; PTAP TSG101 blk: -7%; Vif-APOBEC3G blk: -1%; CBFb-RUNX1 inh: 2%; Epigenetic derep: 0%

Results for COCCNC(=O)CCC1CCN(Cc2ccc(-c3ccccc3)cc2)CC1 ?
Vif-A3F inh: -4%; PTAP TSG101 blk: 1%; Vif-APOBEC3G blk: 1%; MBNL1-CUG inh: 16µM*; MBNL1 TRFRET: 6.5µM*; MBNL1 AlphaScrn: 4%; MBNL1 HTRF CS: 8.2µM*

What do the screens show for `CC1(C)CCC2=C(O1)c1ccccc1C(=O)C2=O`?
Vif-APOBEC3G blk: -7%; MBNL1-CUG inh: inconclusive; CBFb-RUNX1 inh: inconclusive; Epigenetic derep: -1%; MBNL1 TRFRET: inconclusive; MBNL1 AlphaScrn: 20µM*

How did O=C(OCC1OC(OC(=O)c2cc(O)c(O)c(OC(=O)c3cc(O)c(O)c(O)c3)c2)[C@@H](OC(=O)c2cc(O)c(O)c(OC(=O)c3cc(O)c(O)c(O)c3)c2)C(OC(=O)c2cc(O)c(O)c(OC(=O)c3cc(O)c(O)c(O)c3)c2)C1OC(=O)c1cc(O)c(O)c(OC(=O)c2cc(O)c(O)c(O)c2)c1)c1cc(O)c(O)c(OC(=O)c2cc(O)c(O)c(O)c2)c1 (stereo not given in full) do in these assays?
Epigenetic derep: 1%; MBNL1 TRFRET: 0.41µM*; MBNL1 AlphaScrn: 0.029µM*

Results for COc1ccc(Nc2oc(/C=C/c3cccc(OC)c3)nc2C#N)cc1 ?
Vif-A3F inh: -23%; Vif-APOBEC3G blk: -8%; Epigenetic derep: 10%

Results for O=C(O)[C@@H](c1ccccc1)N1Cc2ccccc2C1=O ?
Vif-A3F inh: -8%; PTAP TSG101 blk: 0%; Vif-APOBEC3G blk: -2%; MBNL1-CUG inh: 40µM*; CBFb-RUNX1 inh: 1%; Epigenetic derep: 3%; MBNL1 TRFRET: 26µM*; MBNL1 AlphaScrn: 21µM*; MBNL1 HTRF CS: -3%

Results for Cc1ccc(-c2cc(-c3ccccc3C)[nH]n2)c(O)c1 ?
Vif-A3F inh: 0%; PTAP TSG101 blk: -5%; Vif-APOBEC3G blk: -16%; MBNL1-CUG inh: 20µM*; CBFb-RUNX1 inh: -6%; Epigenetic derep: -1%; MBNL1 TRFRET: 5%; MBNL1 AlphaScrn: 4%; MBNL1 HTRF CS: -2%

How did COc1ccc(N=C/C=C2\C=C(c3ccccc3)OC(C)(C)O2)cc1 do in these assays?
Vif-A3F inh: -14%; PTAP TSG101 blk: -5%; Vif-APOBEC3G blk: -2%; MBNL1-CUG inh: 16%; CBFb-RUNX1 inh: -14%; Epigenetic derep: inconclusive

Results for Cc1cc(N)c2cc(NC(=O)Nc3ccc4nc(C)cc(N)c4c3)ccc2n1 ?
MBNL1 HTRF CS: 21µM*
